An excerpt weighted towards active compounds, which were near 10% of everything screened.
HCT116 PTEN-null = growth suppression of PTEN-null HCT116, primary screen, cell-based, CellTiter-Glo; HCT116 PTEN-null viability, 60 h; active compounds read low; viability, % at 10 µM; 1.2% of 140,000 active; AID 827, 2007;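 active means viability at or below a set limit, 4 SD under the median of all tested compounds, cut at about 3.7% in these data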;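 further: PTEN knockout HCT116 line with beta catenin targeted HCT116 as companion control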
ROMK primary = ROMK potassium channel modulators, primary screen, cell-based, thallium flux, MLSMR library; ATP-sensitive inward rectifier potassium channel 1 (Homo sapiens), P48048; Tet-inducible ROMK, thallium flux fluorescence; actives lie on both sides; B-score at 10 µM; 2% of 130,000 active; AID 1918, 2009;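 active means signal ratio slope over the read window, or its plate-corrected B-score, at least 3 SD from the plate mean, either direction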;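 further: B-score of the F/F0 ratio slope over 7 to 12 s after thallium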
L major viab = Leishmania major promastigote growth inhibition, primary screen; Leishmania major promastigotes, resazurin fluorescence viability; 9% of 200,000 active; inhibition, % at 10 µM; AID 1063, 2008; in the data active means inhibition above about 50%;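 further: promastigotes grown with compound for 44 hours at 28 °C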
p97 ATPase inh = inhibitors of human p97 ATPase, primary screen, biochemical. inhibition, % at 8 µM. 0.42% of 220,000 active. recombinant p97 ATPase, Kinase-Glo ATP luminescence, 3 h. AID 1481, 2009. Transitional endoplasmic reticulum ATPase (Homo sapiens), P55072; in the data active means inhibition above about 15%;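 further: 0% = DMSO vehicle and 100% = wells lacking enzyme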
Target sequence (P55072 whole entry, looked up): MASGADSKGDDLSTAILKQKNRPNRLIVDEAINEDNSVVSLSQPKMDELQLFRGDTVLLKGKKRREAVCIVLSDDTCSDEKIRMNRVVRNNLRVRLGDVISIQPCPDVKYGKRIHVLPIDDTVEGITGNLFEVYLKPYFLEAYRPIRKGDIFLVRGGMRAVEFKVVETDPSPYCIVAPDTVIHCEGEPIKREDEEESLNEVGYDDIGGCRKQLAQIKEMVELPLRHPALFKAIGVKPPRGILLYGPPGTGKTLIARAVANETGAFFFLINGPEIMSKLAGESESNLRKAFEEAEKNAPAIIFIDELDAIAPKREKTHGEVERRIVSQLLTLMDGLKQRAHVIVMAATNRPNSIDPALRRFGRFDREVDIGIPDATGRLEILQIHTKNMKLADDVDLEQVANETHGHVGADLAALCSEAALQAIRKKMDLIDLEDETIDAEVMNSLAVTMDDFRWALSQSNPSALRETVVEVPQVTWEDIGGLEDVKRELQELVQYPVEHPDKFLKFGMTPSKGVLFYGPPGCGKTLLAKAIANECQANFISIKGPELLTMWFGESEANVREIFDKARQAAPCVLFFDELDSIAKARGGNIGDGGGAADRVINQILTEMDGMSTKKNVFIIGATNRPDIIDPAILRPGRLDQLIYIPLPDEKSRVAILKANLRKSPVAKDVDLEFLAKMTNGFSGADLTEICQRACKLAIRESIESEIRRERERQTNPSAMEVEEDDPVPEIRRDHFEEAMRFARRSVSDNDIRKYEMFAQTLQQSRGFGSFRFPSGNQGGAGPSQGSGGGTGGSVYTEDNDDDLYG
INS promoter inh = inhibitors of insulin promoter-driven GFP, primary screen, imaging, TRM-6 cells (human fetal islet line), eGFP reporter, cell count | reporter expression induced with tamoxifen | inhibition, % at 2 µM | 0.9% of 130,000 active;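 active means inhibition above the mean plus 3 SD, with well images judged a real hit on visual review, cut at about 60% in these data, passing the limit was not always enough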
HCT116 bCat-KO = primary screen for growth suppressors in beta-catenin knockout HCT116 cells (colon tumor, human); HCT116 beta-catenin knockout viability, CellTiter-Glo, 60 h; active compounds read low; viability, % at 10 µM; 1.5% of 140,000 active; AID 818, 2007;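 active means viability at or under a set limit, the compound median less 4 SD, cut at about 6% in these data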;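 further: 0% = Hyamine 1622 control at 20 µM and 100% = untreated cell control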
Numbers without * were called inactive.

Screening COCCCNCCCCOc1ccc(OCc2ccccc2)cc1 returned ROMK primary -1.16, L major viab 99.4* and p97 ATPase inh 2.1.
For COC(CNC(=O)c1ccc(N2CCC3(CC2)OCCO3)c([N+](=O)[O-])c1)OC the results were HCT116 PTEN-null 98.8, ROMK primary 0.0183, L major viab 60.0*, p97 ATPase inh 0.5, INS promoter inh 44.4 and HCT116 bCat-KO 99.8.
For C1CSC2(N1)C1CC3CC2CC(C1)C31NCCS1 (centres undefined) the results were HCT116 PTEN-null 98.2, L major viab -5.5, p97 ATPase inh -0.2, INS promoter inh 18.9 and HCT116 bCat-KO 91.5.
For COc1ccccc1Nc1nc(-c2sc(NC(=O)CC(C)C)nc2C)cs1 the results were HCT116 PTEN-null 93.0, L major viab 67.2*, p97 ATPase inh 13.9, INS promoter inh -13.3 and HCT116 bCat-KO 94.7.
`CC(C)(C)NCC(O)(c1ccc(Cl)cc1)c1ccc(Cl)cc1` gave ROMK primary -0.261, L major viab 23.9, p97 ATPase inh -3.4 and INS promoter inh -65.8.
`CCOc1ccc(NC(=O)CN(C)CC(=O)Nc2ccc(F)c(F)c2F)cc1OCC` gave ROMK primary -1.07, L major viab -3.1 and p97 ATPase inh 3.7.
Screening CCc1cccc(C)c1NC(=S)N(CCCN1CCOCC1)Cc1cccnc1 returned ROMK primary -0.863, L major viab 12.3 and p97 ATPase inh 1.1.
For COc1ccc(C(=O)N2CCC(N3CCN(c4ccccc4)CC3)CC2)cc1 the results were HCT116 PTEN-null 83.9, ROMK primary -0.448, L major viab 90.7*, p97 ATPase inh -6.5 and HCT116 bCat-KO 82.6.
`N#Cc1cc2ccccc2nc1SCc1cccnc1` gave HCT116 PTEN-null 91.0, L major viab -10.4, p97 ATPase inh 5.7 and HCT116 bCat-KO 87.7.
CCOC(=O)c1cc(-c2ccccc2)n(CC(=O)Nc2cc(OC)cc(OC)c2)c1C was read as HCT116 PTEN-null 70.3, ROMK primary 0.313, L major viab 95.7*, p97 ATPase inh -5.2, INS promoter inh 11.5 and HCT116 bCat-KO 82.2.
For Cc1cc(NC(=O)CSc2nnc(Nc3ccccc3C)s2)no1 the results were p97 ATPase inh 6.2.
`O=c1c(Cl)c(NCc2ccccc2)cnn1C12CC3CC(CC(C3)C1)C2` gave HCT116 PTEN-null 78.5, ROMK primary -1.33, L major viab 92.6*, p97 ATPase inh 1.2, INS promoter inh -40.7 and HCT116 bCat-KO 84.8.
`O=C1S/C(=C\c2ccc(O)c([N+](=O)[O-])c2)C(=O)N1c1ccccc1Cl` gave ROMK primary -3.56*, L major viab -4.0 and p97 ATPase inh 5.3.
Screening O=C(CN1CCN(Cc2ccccc2)CC1)Nc1cccc(C(F)(F)F)c1 returned HCT116 PTEN-null 97.5, ROMK primary -0.321, L major viab 64.6*, p97 ATPase inh -10.2, INS promoter inh -29.7 and HCT116 bCat-KO 95.9.
Screening O=C1NC(c2ccccc2)=C(c2ccc3ccccc3n2)C(c2ccccc2)N1 (centres undefined) returned HCT116 PTEN-null 75.5, ROMK primary 1.04, L major viab 85.4*, p97 ATPase inh 2.8, INS promoter inh -14.3 and HCT116 bCat-KO 79.5.
`CC(C)[C@H](NC(N)=O)C(=O)Nc1cccc([N+](=O)[O-])c1` gave ROMK primary -0.361, L major viab 1.6 and p97 ATPase inh -3.7.
`O=[N+]([O-])c1ccc2[nH]c(O)c(N=NC3CCS(=O)(=O)C3)c2c1` (centres undefined) gave p97 ATPase inh 3.5.
`N#C/C(=C\c1ccc(N2CCOCC2)o1)c1nc2ccccc2[nH]1` gave HCT116 PTEN-null 59.8, L major viab 26.0, p97 ATPase inh 1.2, INS promoter inh -142.1 and HCT116 bCat-KO 57.6.
CCO[C@H]1OC(C(=O)N2CCN(Cc3ccc4c(c3)OCO4)CC2)=C[C@@H](c2csc3ccccc23)[C@@H]1CCCO was read as L major viab 73.8* and p97 ATPase inh 2.0.
COc1ccc(-n2c(COc3ccc(C)cc3)nnc2SCc2ccc(C#N)cc2)cc1 was read as HCT116 PTEN-null 57.0, L major viab 68.1*, p97 ATPase inh -6.8, INS promoter inh -35.3 and HCT116 bCat-KO 66.1.
For O=C1S/C(=C/c2ccc(N3CCOCC3)o2)C(=O)N1Cc1ccc(F)cc1 the results were HCT116 PTEN-null 101.9, L major viab -2.7, p97 ATPase inh -3.1, INS promoter inh -5.7 and HCT116 bCat-KO 96.2.
Screening COc1ccc(C2C3=C(N=C4SCC(=O)N42)c2ccccc2CC3)cc1 (centres undefined) returned HCT116 PTEN-null 71.5, L major viab 4.0, p97 ATPase inh 1.9, INS promoter inh 71.0* and HCT116 bCat-KO 82.8.
COc1cccc(N(C(=O)CCl)C(C(=O)NCCc2ccccc2)c2cccs2)c1 (centres undefined) was read as HCT116 PTEN-null 1.2*, ROMK primary -2.78, L major viab 100.2*, p97 ATPase inh -1.0, INS promoter inh -163.2 and HCT116 bCat-KO 2.4*.
`COC(=O)C(Cc1ccc(OC(=O)c2ccc(C)cc2)cc1)N1Cc2ccccc2C1=O` (centres undefined) gave HCT116 PTEN-null 51.7, L major viab -4.7, p97 ATPase inh -0.7, INS promoter inh 10.7 and HCT116 bCat-KO 54.7.
CCOC(=O)C1=C(C)N(CC)C(=S)NC1c1ccc(Cl)cc1 (centres undefined) was read as HCT116 PTEN-null 58.5, L major viab 20.6, p97 ATPase inh 4.0 and HCT116 bCat-KO 59.9.
Screening CN1CCN(C(=O)c2ccc(CSc3ccc(Cl)cc3)cc2)CC1 returned HCT116 PTEN-null 75.3, L major viab 100.3*, p97 ATPase inh -1.4 and HCT116 bCat-KO 76.1.
For COc1ccc(OC)c(NC(=O)COC(=O)CN(C)S(=O)(=O)c2ccc(C)cc2)c1 the results were HCT116 PTEN-null 101.6, ROMK primary -0.055, L major viab -11.2, p97 ATPase inh -0.7, INS promoter inh 23.3 and HCT116 bCat-KO 84.9.
Cc1cc([N+](=O)[O-])nn1CCCC(=O)N1CCN(c2ccccc2)CC1 was read as HCT116 PTEN-null 87.4, ROMK primary 0.0069, L major viab 40.6, p97 ATPase inh -5.1, INS promoter inh 27.8 and HCT116 bCat-KO 94.9.
Screening COc1ccc(-n2c(-c3ccc(Br)cc3)c[n+]3c2CCCCC3)cc1 returned ROMK primary -2.06, L major viab 100.0*, p97 ATPase inh 0.6 and INS promoter inh -15.0.
CCOC(=O)Cn1c(=NC(=O)c2sc3ccccc3c2Cl)sc2cc(S(N)(=O)=O)ccc21 was read as HCT116 PTEN-null 2.8*, ROMK primary -0.0263, L major viab -7.9, p97 ATPase inh -0.5, INS promoter inh -48.0 and HCT116 bCat-KO 25.9.

High-throughput results (PubChem)
